From PubChem
Rows were chosen to be rich in hits. Some 3.7% of all compounds tested hit in one or more screens of this group.
Tb PYK inh = T. brucei pyruvate kinase inhibition | Q57TT1 | TbPYK enzyme, Kinase-Glo Plus ATP luminescence, 45 min | Potency, µM (doses to about 76.8 µM), most hits filed as inhibitors | 410,000 tested, 0.12% active | AID 624173; note: nearly all actives have a fitted effect of over 50% in size
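In this concentration-response screen, enzyme-free wells defined baseline while DMSO plates tracked drift. Each reaction combined TbPYK, substrate, compound and 130 uM ADP for 45 min at room temperature. Kinase-Glo Plus luminescence gave the signal.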
FMDV inh = antivirals against foot and mouth disease virus | FMDV antiviral cell-based qHTS | Potency, µM (top dose mostly 57.9 µM), hits mostly inhibitors | 410,000 tested, 1.2% active; calls by dose curve; tested in HEK293T cells; note: read-out not given here; nearly all actives have a fitted effect of over 45% in size
RE007 growth inh = less growth of the S. pombe RE007 Vpr strain. S. pombe RE007 Vpr strain, BacTiter-Glo ATP luminescence, 24 h. AID 651644. 360,000 tested, 0.21% active. Potency, µM (titrated, usually from 92.2 µM), actives largely listed as inhibitors; active = well fitted falling curve with a large enough effect; inconclusive = small, poorly fitted or top-dose-only effect; inactive = no such curve, though single readings can be large or run the other way; note: nearly all actives have a fitted effect of over 50% in size
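Fission yeast strain RE007, carrying one chromosomally integrated HIV-1 vpr copy, was seeded at OD 0.01 in PMG+AL medium with 23 nL pinned compound. After 24 h at 30 °C and 99% humidity, viability was read by BacTiter-Glo luminescence.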
Sm TGR block = inhibitors of Schistosoma mansoni thioredoxin glutathione reductase; Q962Y6; Potency, µM (series often up to 114 µM), hits mostly inhibitors; 360,000 tested, 3% active; purified TGR, DTNB reduction, TNB absorbance 405 nm; AID 485364; note: nearly all actives have a fitted effect of over 60% in size
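Kinetic colorimetric format: TGR-catalysed, NADPH-driven DTNB reduction monitored via TNB absorbance. Enzyme dispensed at 20 nM; compound exposure 15 min at room temperature before reaction start.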
Large screens that a line does not name were inactive. Unless noted, calls come from the whole dose curve; as a rule, active = well fitted curve in the direction sought with a large enough effect; inconclusive = small, poorly fitted or top-dose-only effect, or another doubt; inactive = no such curve, though single readings can be large; an effect the other way counts as inactive or inconclusive.

COc1cc(NS(=O)(=O)c2ccc(N)cc2)nc(C)n1	none (no result: FMDV inh, RE007 growth inh, Sm TGR block)
Cc1cc(Cl)ccc1NC(=O)CN1C(=O)COc2ccc(S(=O)(=O)N3CCC(C)CC3)cc21	none (no result: RE007 growth inh)
Nc1ncc2c(n1)CC(c1ccco1)CC2=O (centres undefined)	Sm TGR block 50.1µM
c1ccc(-c2cc3c(N4CCN(c5ccccc5)CC4)ncnc3s2)cc1	FMDV inh 32µM
COc1ccc2c(c1)c1c(c(=O)n(CCc3ccccc3)c(=O)n1Cc1cccc(Cl)c1)n2C	none (no result: RE007 growth inh)
COc1cccc(C2=CC(c3ccccc3F)n3ncc(C(=O)Nc4ccc(F)cc4)c3N2)c1 (centres undefined)	none (no result: RE007 growth inh)
Cc1cccc(C(=O)Nc2ccc(S(=O)(=O)N3CCC(c4nc5ccccc5s4)CC3)cc2)c1	none (no result: RE007 growth inh)
O=C(/C=C/c1ccco1)NC(=S)Nc1cc(C(F)(F)F)ccc1N1CCOCC1	Sm TGR block inconclusive
C/[N+]([O-])=C\c1coc2ccccc2c1=O	none
FC(F)(F)c1cccc(NCc2n[nH]c(=S)n2C2CCCCC2)c1	Tb PYK inh 13µM
Clc1nssc1=Nc1nncs1	Tb PYK inh 5µM, Sm TGR block 50µM
CN1C(=O)NC(=O)/C(=C/c2ccc(C(=O)O)cc2)C1=O	Tb PYK inh inconclusive
Oc1ccc(Cl)cc1C1=NNC(c2ccc(Cl)cc2)C1 (centres undefined)	Sm TGR block inconclusive
CCn1c(SCC(=O)Nc2nccs2)nnc1-c1ccc(S(=O)(=O)N2CCCCC2)cc1	FMDV inh 25.1µM
CC[C@@]1(O)C[C@H](O[C@H]2C[C@@H](N(C)C)[C@@H](O[C@H]3C[C@@H](O)[C@@H](O[C@H]4CCC(=O)[C@@H](C)O4)[C@@H](C)O3)[C@@H](C)O2)c2c(cc3c(c2O)C(=O)c2c(O)cccc2C3=O)[C@H]1C(=O)OC	none (no result: FMDV inh, RE007 growth inh, Sm TGR block)
Cc1cccc2c(=O)cc(CSCC(=O)Nc3ccc(Cl)cc3)[nH]c12	none (no result: RE007 growth inh)
CCOC(=O)[C@]12CCCC=C1N(Cc1ccc3c(c1)OCO3)C(=O)[C@H](CC(=O)NCc1cccc(C(F)(F)F)c1)C2	none (no result: Sm TGR block)
O=c1oc2ccccc2cc1-c1csc(Nc2nc3c(F)cccc3s2)n1	FMDV inh 7.1µM
COC(=O)c1ccc(CSc2ccc3nnc(-c4cccnc4)n3n2)o1	Sm TGR block 40µM (no result: Tb PYK inh, FMDV inh, RE007 growth inh)
C#CCSc1nsc(SCC#C)c1C#N	Sm TGR block 35.5µM (no result: FMDV inh)
Cc1cc(OCC(=O)NCC2CCC(C(=O)O)CC2)c2c(C)c(Cc3ccccc3)c(=O)oc2c1 (centres undefined)	Sm TGR block 32µM
COc1cc(-c2cc(C)c3c(OC)ccc(OC)c3n2)cc2c1OCCN(C(=O)C(C)c1n[nH]c(=O)c3ccccc13)C2 (centres undefined)	none (no result: Tb PYK inh, RE007 growth inh, Sm TGR block)
COC(=O)[C@@H]1C[C@H](NC(=O)c2ccccn2)CN1Cc1cccc2ccccc12	none (no result: Tb PYK inh, RE007 growth inh, Sm TGR block)
COc1ccc(NC(=O)c2ccc(=O)oc2)cc1	Sm TGR block 45µM (no result: FMDV inh)
Cn1cccc1C(=O)N1CCC2(CC1)CN(c1ccccn1)C2	none (no result: RE007 growth inh, Sm TGR block)
O=C(CBr)Nc1c2c(nn1-c1ccccc1)CSC2	Sm TGR block 35.5µM
O=C(Cc1c(Cl)cccc1Cl)NCCc1ccc(Cl)cc1	none
CCC(=O)OCCNc1cc(SCCC(=O)OC)c2nonc2c1[N+](=O)[O-]	FMDV inh inconclusive, Sm TGR block 6.3µM
O=S(=O)(c1ccccc1)N1CCC2(CC1)CN(c1ccccn1)C2	none (no result: RE007 growth inh, Sm TGR block)
Cc1cccc(N2CCN(C(=O)C3CC(=O)N(c4ccc5c(c4)OCCO5)C3)CC2C)c1 (centres undefined)	FMDV inh inconclusive, Sm TGR block 45µM
COc1cc(F)c(S(=O)(=O)Nc2c(C)n(C)n(-c3ccccc3)c2=O)cc1OC	none (no result: RE007 growth inh)
COc1ccccc1CNC(=O)c1cnc2sc(N3CCCCC3)nn2c1=O	none (no result: RE007 growth inh)
NS(=O)(=O)c1ccc(-c2ccc(C=C3C(=O)NC(=S)NC3=O)o2)cc1	Sm TGR block 2.24µM (no result: Tb PYK inh, FMDV inh, RE007 growth inh)
CCOc1ccc2nc(/N=C/c3c(C)[nH]n(-c4ccc(C)cc4)c3=O)sc2c1	RE007 growth inh 13µM
CC(=O)c1cccc(NC2c3ccccc3C(=O)N2Cc2ccco2)c1 (centres undefined)	FMDV inh inconclusive, Sm TGR block inconclusive
Clc1ccc(-c2noc(CSc3nnc(-c4ccncc4)n3-c3ccccc3)n2)cc1	FMDV inh 25µM
CCOC(=O)c1n[nH]n2c1nc(=S)c1ccccc12	Sm TGR block 11µM
CCOC(=O)C1=C(O)/C(=C\c2ccc(CNC(=O)C(=O)Nc3ccccc3)o2)N=C1C	Sm TGR block 8.91µM
O=S(=O)(c1ccccc1)c1nc(-c2ccco2)oc1N1CCCCC1	Sm TGR block 44.7µM
CN1CCN(C2=C(NS(=O)(=O)c3ccccc3)C(=O)c3ccccc3C2=O)CC1	Sm TGR block inconclusive
CCOc1ccc2nc(Cl)c(C3CC(c4ccc(C)cc4)=NN3C(=O)CCC(=O)O)cc2c1 (centres undefined)	none (no result: RE007 growth inh)
COc1cccc(C(=O)Nc2cccc(C(=O)NCC(C)C)c2)c1	none
Cn1c(=O)c(CCc2ccccc2)nc2cnc(Oc3ccccc3)nc21	none (no result: RE007 growth inh, Sm TGR block)
Cc1nnc(NC(=O)c2nc(S(=O)(=O)Cc3ccccc3C)ncc2Cl)s1	FMDV inh 25.1µM, Sm TGR block 25.1µM
Cc1ccc(/C=C/C(=O)Nc2nn[nH]n2)o1	Tb PYK inh inconclusive, Sm TGR block 20µM
Cc1sc2ncnc(N3CCN(S(=O)(=O)c4ccccc4)CC3)c2c1C	FMDV inh 20µM
Cc1ccc2cc3cc(C(=O)N4CCN(C(=O)c5ccco5)CC4)sc3nc2c1	Sm TGR block 45µM
Cc1cccc(N2C(=O)CC(Sc3nccc(C)n3)C2=O)c1 (centres undefined)	none
Cc1c(Cl)cccc1NC(=O)Cn1c(=O)nc(-c2ccccc2)c2ccccc21	FMDV inh 10µM (no result: RE007 growth inh)
COc1ccc(NC(=O)N2CCCC3(CCN(C(=O)c4csnn4)CC3)C2)cc1	none (no result: RE007 growth inh, Sm TGR block)
Cc1cc(N2C(=O)C(=O)/C(=C(/O)c3ccccc3)C2c2cccs2)no1 (centres undefined)	Sm TGR block 40µM
CN1C(=O)CC(Sc2ccccc2C(=O)O)C1=O (centres undefined)	Sm TGR block inconclusive
O=C(c1ccc(Cl)cc1)N1CCN(CCc2ccncc2)CC1	none (no result: RE007 growth inh)
Cc1ccc(NS(=O)(=O)c2cc(NC(=O)C(C)Oc3ccccc3)ccc2C)c(C)c1 (centres undefined)	none
Cc1cc(C)cc(N2C(=O)CC(Sc3ccccc3C(=O)O)C2=O)c1 (centres undefined)	RE007 growth inh 11µM, Sm TGR block 1.3µM
CCn1c(SCC(=O)c2cccs2)nnc1-c1cccs1	none
Oc1ccc(C(c2nnnn2C2CCCCC2)N2CCOCC2)cc1 (centres undefined)	Sm TGR block 2.8µM
CCOc1ccc2nc(/N=C/c3c(C)[nH]n(-c4ccccc4)c3=O)sc2c1	RE007 growth inh inconclusive
COC(=O)C1C(=O)C(C(=O)/C=C/c2ccco2)C(=O)CC1(C)C (centres undefined)	none (no result: Tb PYK inh, RE007 growth inh, Sm TGR block)
O=C(O)/C=C\C(=O)Nc1ccccc1N1CCN(c2ccccc2)CC1	Sm TGR block 11µM
O=[N+]([O-])c1cc(S(=O)(=O)NCCN2CCOCC2)ccc1Sc1nnnn1-c1ccccc1	FMDV inh inconclusive, Sm TGR block 17.8µM
O=C(Nc1ccc(OC(F)(F)F)cc1)c1noc2c1CCCC2	none (no result: RE007 growth inh)
C=C(C)CSc1cc(C)c(C#N)c2nc3ccccc3n12	Tb PYK inh inconclusive, FMDV inh inconclusive, Sm TGR block 3.16µM
Cc1cc(Nc2nc3ccccc3c3nnc(C)n23)ccc1Br	none (no result: RE007 growth inh)
